This passage reports Potency results from PubChem BioAssay (Tox21).

The structures appear in SMILES notation. A number with no mark means an inactive call. Records with an inconclusive call do not appear. Activity calls are given as the source filed them. Calls follow the shape of the dose curve; as a rule, active = well fitted curve in the direction sought with a large enough effect in the repeat runs; inconclusive = weak or mixed curves; inactive = no such curve, though single readings can be large; an effect the other way counts as inactive or inconclusive.

Experiment [1] in a line: Caspase-3/7 induction in HepG2 cells by small molecules, qHTS assay (AID 1346978). Also: nearly all actives have a fitted effect of over 15% in size. In short, it runs like this: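 Wild-type HepG2 cells (2,000/well) were settled 5 h at 37 C, 5% CO2, then exposed to compounds in DMSO for 17 h. Caspase-3/7 activity was read by luminescence 30 min after adding Caspase-Glo 3/7 reagent at room temperature.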
Experiment [2] can be described thus: Caspase-3/7 induction in CHO-K1 cells by small molecules, qHTS cell viability counter screen (AID 1346979). Also: nearly all actives have a fitted effect of over 35% in size. Also: potency is read from the fitted curve at half-maximal effect. An outline of the steps:
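Wild-type CHO-K1 cells (1,500/well) treated with compound after 5 h plating; after 16 h at 37C, viability read as CellTiter-Fluor fluorescence following 1 h reagent incubation, in the same wells as the caspase read.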
A general note: qHTS replaces the single test concentration by a dilution series.

Experiment [3] is described as follows: Caspase-3/7 induction in CHO-K1 cells by small molecules, qHTS assay (AID 1346980). Also: nearly all actives have a fitted effect of over 15% in size. In short, it runs like this:
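Wild-type cells were seeded at 1,500 per well and settled 5 hr at 37 C, 5% CO2, then exposed to DMSO-dissolved compounds for 17 hr. Caspase-Glo 3/7 reagent was added, and luminescence was read after 30min at room temperature.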

Experiment [4] is described as follows: Caspase-3/7 induction in HepG2 cells by small molecules, qHTS cell viability counter screen (AID 1346981). Also: nearly all actives have a fitted effect of over 30% in size. Also: potency is read from the fitted curve at half-maximal effect. An outline of the steps:
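Steps: seed 2,000 HepG2 cells per well; incubate 5 hr at 37 C; pin-add compounds in DMSO; incubate 16 hr; add CellTiter-Fluor; after 1 hr at 37 C and 5% CO2, read fluorescence.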

In experiment [5] the target is Nuclear receptor subfamily 1 group I member 2 (Homo sapiens) (UniProt O75469). As to the kind of experiment: Human pregnane X receptor (PXR) small molecule agonists, qHTS assay (AID 1346982). Also: nearly all actives have a fitted effect of over 35% in size. Also: potency is read from the fitted curve at half-maximal effect. In short, it runs like this:
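Agonist mode qHTS: PXR-Luc HepG2 cells plated 5 hr before DMSO-dissolved compounds were pinned in, cultured 24 hr at 37 C, 5% CO2; ONE-Glo luminescence readout.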

Experiment [6] concerns the target Cytochrome P450 2D6 (Homo sapiens) (UniProt P10635). As to the kind of experiment: Cytochrome P450 Family 2 Subfamily D Member 6 (CYP2D6) small molecule antagonists: luciferase reporter qHTS assay (AID 1671196). Also: nearly all actives have a fitted effect of over 50% in size. Also: potency is read from the fitted curve at half-maximal effect. In short, it runs like this: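 P450-Glo format: CYP2D6 converts a proluciferin substrate to luciferin in an NADPH-driven reaction lasting 1 h at room temperature. Light output, proportional to CYP2D6 activity, reflects interference by test chemicals.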

Experiment [7] addresses Cytochrome P450 2C19 (Homo sapiens) (UniProt P33261). The experiment can be described thus: Cytochrome P450 Family 2 Subfamily C Member 19 (CYP2C19) small molecule antagonists: luciferase reporter qHTS assay (AID 1671197). Also: nearly all actives have a fitted effect of over 65% in size. Also: potency is read from the fitted curve at half-maximal effect. In short, it runs like this: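 Luminescent readout of CYP2C19 activity: luciferin product detected 20 min after adding detection reagent. Before that, compound and enzyme-substrate mix preincubated 10 min at room temperature; NADPH-regenerating system started a 1 h, 37C reaction. Ketoconazole as positive control.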
For orientation: In a reporter assay the amount or activity of a reporter protein is the signal.

Experiment [8] addresses Cytochrome P450 2C9 (Homo sapiens) (UniProt P11712). As to the kind of experiment: Cytochrome P450 Family 2 Subfamily C Member 9 (CYP2C9) small molecule antagonists: luciferase reporter qHTS assay (AID 1671198). Also: nearly all actives have a fitted effect of over 50% in size. Also: potency is read from the fitted curve at half-maximal effect. In short, it runs like this:
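CYP2C9 activity was measured with a P450-Glo proluciferin substrate. Enzyme–substrate mix was held with compound for 10 min at room temperature, then NADPH regeneration solution was added for 1 h at 37C. Luciferin product was read as luminescence.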

Experiment [9] concerns the target Voltage-gated inwardly rectifying potassium channel KCNH2 (Homo sapiens) (UniProt Q12809). As to the kind of experiment: Human Ether-a-go-go-Related Gene (hERG) channel small molecule antagonists: fluorescence cell-based qHTS assay (AID 1671200).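 Also: hERG-expressing U2OS cells given a thallium stimulus after FluxOR II dye loading; series mostly up to about 77 µM; nearly all actives have a fitted effect of over 50% in size.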 An outline of the steps:
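hERG-U2OS cells plated overnight at 37 C, loaded with FluxOR II dye 1 h at RT in dark; after 10 min, thallium stimulus added. Fluorescence (480/540 nm) read kinetically for 2 min at 1 s intervals.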
In general terms: hERG is a cardiac potassium channel; its block is linked to QT prolongation.

The target of experiment [10] is Cytochrome P450 3A4 (Homo sapiens) (UniProt P08684). As to the kind of experiment: Cytochrome P450 Family 3 Subfamily A Member 4 (CYP3A4) small molecule antagonists: luciferase reporter qHTS assay (AID 1671201). Also: nearly all actives have a fitted effect of over 50% in size. Also: potency is read from the fitted curve at half-maximal effect. An outline of the steps:
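P450-Glo CYP3A4 luminescent assay: compounds preincubated 10 min at room temperature with enzyme and proluciferin substrate, NADPH regeneration added, 1 h room-temperature reaction, stopped with luciferin detection reagent; luminescence read after 20 min. Ketoconazole positive control.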

Experiment [11] concerns the target Cytochrome P450 1A2 (Homo sapiens) (UniProt P05177). As to the kind of experiment: Cytochrome P450 Family 1 Subfamily A Member 2 (CYP1A2) small molecule antagonists: luciferase reporter qHTS assay (AID 1671199). Also: nearly all actives have a fitted effect of over 50% in size. Also: potency is read from the fitted curve at half-maximal effect. In short, it runs like this:
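Inhibition of CYP1A2 conversion of proluciferin to luciferin, detected by luminescence. Reaction run 1 h at room temperature with NADPH regeneration after brief compound preincubation.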

Sequence of Cytochrome P450 3A4 (Homo sapiens) (P08684 whole entry, looked up): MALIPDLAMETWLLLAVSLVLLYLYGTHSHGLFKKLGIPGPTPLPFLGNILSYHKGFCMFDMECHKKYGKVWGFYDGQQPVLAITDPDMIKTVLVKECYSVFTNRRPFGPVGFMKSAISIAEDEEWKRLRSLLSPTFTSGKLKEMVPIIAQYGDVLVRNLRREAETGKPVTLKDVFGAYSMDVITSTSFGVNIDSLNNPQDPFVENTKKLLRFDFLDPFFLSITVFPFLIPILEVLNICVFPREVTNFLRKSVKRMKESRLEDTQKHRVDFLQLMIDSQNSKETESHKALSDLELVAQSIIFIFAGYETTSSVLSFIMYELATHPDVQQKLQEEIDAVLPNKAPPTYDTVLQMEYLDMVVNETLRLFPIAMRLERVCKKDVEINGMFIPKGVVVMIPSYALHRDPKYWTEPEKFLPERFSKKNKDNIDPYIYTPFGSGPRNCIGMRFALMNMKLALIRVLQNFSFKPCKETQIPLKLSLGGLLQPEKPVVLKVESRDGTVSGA
Sequence of Voltage-gated inwardly rectifying potassium channel KCNH2 (Homo sapiens) (Q12809 whole entry, looked up): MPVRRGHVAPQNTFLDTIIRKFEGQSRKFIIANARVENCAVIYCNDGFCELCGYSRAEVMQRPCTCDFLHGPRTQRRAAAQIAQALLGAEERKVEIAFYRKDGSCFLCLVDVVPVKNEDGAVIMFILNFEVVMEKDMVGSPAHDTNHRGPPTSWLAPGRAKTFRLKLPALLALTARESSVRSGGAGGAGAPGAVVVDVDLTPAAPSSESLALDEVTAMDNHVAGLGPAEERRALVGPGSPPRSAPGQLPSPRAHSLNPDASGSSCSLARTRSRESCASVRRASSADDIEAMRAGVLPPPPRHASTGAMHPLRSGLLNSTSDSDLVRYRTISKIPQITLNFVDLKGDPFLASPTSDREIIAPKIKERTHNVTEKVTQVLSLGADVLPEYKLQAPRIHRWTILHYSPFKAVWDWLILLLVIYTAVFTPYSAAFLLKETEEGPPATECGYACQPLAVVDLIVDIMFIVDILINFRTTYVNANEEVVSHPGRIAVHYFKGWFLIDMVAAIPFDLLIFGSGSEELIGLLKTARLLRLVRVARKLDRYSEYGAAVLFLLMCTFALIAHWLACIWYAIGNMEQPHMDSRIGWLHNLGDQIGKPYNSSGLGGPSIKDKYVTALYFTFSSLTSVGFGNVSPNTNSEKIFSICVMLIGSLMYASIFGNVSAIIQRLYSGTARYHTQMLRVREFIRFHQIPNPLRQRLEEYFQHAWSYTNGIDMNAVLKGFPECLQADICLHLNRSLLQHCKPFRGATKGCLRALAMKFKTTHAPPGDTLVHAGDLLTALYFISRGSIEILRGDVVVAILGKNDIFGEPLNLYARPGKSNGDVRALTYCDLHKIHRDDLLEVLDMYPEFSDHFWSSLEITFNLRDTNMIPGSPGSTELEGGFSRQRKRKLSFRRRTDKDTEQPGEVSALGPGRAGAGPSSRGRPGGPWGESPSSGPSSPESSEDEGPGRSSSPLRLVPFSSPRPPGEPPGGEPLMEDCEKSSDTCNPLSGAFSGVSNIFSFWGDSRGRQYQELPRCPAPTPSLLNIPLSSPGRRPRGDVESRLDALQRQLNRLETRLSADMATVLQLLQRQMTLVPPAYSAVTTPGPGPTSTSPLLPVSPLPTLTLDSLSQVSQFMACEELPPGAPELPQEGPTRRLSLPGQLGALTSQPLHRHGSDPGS
Sequence of Cytochrome P450 2C19 (Homo sapiens) (P33261 whole entry, looked up): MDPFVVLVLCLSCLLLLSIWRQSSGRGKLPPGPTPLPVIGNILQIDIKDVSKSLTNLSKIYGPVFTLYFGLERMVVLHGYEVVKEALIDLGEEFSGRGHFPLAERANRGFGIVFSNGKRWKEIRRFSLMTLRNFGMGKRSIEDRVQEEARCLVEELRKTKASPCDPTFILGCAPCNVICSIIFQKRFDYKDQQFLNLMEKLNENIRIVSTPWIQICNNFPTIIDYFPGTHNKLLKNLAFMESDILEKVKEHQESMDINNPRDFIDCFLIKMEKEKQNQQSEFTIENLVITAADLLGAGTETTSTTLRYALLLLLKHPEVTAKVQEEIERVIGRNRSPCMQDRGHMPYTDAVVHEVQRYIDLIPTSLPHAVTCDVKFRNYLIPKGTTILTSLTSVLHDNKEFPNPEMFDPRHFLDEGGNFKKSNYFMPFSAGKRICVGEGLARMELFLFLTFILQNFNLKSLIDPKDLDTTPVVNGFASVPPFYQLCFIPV
Sequence of Nuclear receptor subfamily 1 group I member 2 (Homo sapiens) (O75469 whole entry, looked up): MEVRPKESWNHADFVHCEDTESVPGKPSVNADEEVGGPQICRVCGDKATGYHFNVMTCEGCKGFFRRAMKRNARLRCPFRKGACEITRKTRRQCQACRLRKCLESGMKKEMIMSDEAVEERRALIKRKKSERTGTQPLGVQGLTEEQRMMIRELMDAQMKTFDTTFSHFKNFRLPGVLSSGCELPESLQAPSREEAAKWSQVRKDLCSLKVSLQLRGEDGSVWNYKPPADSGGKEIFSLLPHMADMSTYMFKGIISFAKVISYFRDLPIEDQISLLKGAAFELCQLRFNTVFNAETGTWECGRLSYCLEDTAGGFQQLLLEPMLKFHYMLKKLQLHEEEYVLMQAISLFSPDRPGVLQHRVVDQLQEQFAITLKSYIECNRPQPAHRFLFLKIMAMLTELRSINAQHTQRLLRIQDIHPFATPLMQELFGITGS
Sequence of Cytochrome P450 2D6 (Homo sapiens) (P10635 whole entry, looked up): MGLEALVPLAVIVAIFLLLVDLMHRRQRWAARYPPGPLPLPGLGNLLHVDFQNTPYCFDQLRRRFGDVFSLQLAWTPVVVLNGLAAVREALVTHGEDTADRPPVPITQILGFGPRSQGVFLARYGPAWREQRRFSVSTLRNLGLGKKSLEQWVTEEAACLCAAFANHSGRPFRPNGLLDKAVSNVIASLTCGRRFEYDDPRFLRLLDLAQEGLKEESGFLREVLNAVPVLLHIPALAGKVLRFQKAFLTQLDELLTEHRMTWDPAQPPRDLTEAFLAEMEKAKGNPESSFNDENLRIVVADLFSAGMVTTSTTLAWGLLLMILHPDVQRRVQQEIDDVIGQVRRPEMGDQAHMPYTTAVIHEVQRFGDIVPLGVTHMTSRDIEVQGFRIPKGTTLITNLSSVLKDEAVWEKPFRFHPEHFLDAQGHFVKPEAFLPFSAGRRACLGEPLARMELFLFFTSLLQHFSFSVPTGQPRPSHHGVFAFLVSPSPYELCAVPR
Sequence of Cytochrome P450 1A2 (Homo sapiens) (P05177 whole entry, looked up): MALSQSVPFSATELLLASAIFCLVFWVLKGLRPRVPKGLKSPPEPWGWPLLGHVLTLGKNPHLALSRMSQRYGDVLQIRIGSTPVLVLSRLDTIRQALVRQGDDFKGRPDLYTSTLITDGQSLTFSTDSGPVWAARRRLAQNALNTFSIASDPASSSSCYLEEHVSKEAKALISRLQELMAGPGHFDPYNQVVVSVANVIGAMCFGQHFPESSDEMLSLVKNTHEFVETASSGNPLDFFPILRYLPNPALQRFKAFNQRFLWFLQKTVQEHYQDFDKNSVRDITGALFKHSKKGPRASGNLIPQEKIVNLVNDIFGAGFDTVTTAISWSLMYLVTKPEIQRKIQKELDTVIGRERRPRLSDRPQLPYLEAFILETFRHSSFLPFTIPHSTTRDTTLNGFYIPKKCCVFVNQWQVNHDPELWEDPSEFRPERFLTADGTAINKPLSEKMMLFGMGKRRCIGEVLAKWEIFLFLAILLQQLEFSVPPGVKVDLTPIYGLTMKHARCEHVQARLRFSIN
Sequence of Cytochrome P450 2C9 (Homo sapiens) (P11712 whole entry, looked up): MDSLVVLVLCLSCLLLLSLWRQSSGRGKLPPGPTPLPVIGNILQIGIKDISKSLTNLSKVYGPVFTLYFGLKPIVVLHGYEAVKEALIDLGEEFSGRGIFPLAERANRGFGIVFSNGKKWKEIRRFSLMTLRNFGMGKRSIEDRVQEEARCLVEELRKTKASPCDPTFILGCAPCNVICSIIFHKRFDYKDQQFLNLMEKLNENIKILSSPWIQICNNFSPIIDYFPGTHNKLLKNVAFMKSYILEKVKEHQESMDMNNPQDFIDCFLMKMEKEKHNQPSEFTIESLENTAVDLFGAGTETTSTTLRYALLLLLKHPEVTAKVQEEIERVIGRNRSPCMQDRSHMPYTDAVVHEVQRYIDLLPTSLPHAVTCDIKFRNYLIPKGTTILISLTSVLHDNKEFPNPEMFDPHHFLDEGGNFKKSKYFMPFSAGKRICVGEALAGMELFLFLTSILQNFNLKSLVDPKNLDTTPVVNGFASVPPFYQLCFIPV

For `CC1(C)C(=O)N(CO)C(=O)N1CO`, the Potency entry in experiment [1], in experiment [2], in experiment [3], in [4], in experiment [5] and in experiment [6] was “inactive” in each case. In addition, the Potency result in experiment [7], in [8], in experiment [9] and in experiment [10] was “inactive” throughout.

Take `CCc1c(Br)c(Br)c(Br)c(Br)c1Br`: the Potency entry in experiment [1], in experiment [2], in experiment [3], in [4], in [5] and in [6] was “inactive” each time. For the same compound, the Potency entry in experiment [7], in experiment [8], in [9] and in [10] was “inactive” throughout. In addition, in experiment [11], the Potency was 11.2 µM (active).

With `CCCCCCS`, the Potency result in experiment [1], in experiment [2], in experiment [3], in experiment [4], in experiment [5] and in [6] was “inactive” each time. Also, the Potency result in experiment [7], in experiment [8], in [9] and in experiment [10] was “inactive” throughout.

On to `CC(C)C(=O)OCc1ccccc1`, for which the Potency entry in [1], in experiment [2], in [3], in experiment [4], in experiment [5] and in experiment [6] was “inactive” each time. Also, the Potency entry in experiment [7], in experiment [8], in experiment [11], in experiment [9] and in [10] was “inactive” throughout.

For `O=C1c2c(O)ccc([N+](=O)[O-])c2C(=O)c2c([N+](=O)[O-])ccc(O)c21`, the Potency entry in experiment [1], in [3], in experiment [5] and in experiment [9] was “inactive” in each case. Besides, the Potency in [2] is 12.1 µM (active); in experiment [4], 24.1 µM (active); in [6], 31.4 µM (active); in [7] it was 12.5 µM (active); in experiment [8] it was 28 µM (active); in experiment [11], 7.03 µM (active). In addition, in experiment [10], the Potency was 12.5 µM (active).

On to `CC(C)=CCCC(C)CCOC(=O)C(C)C` (configuration not stated), for which the Potency result in experiment [1], in [2], in [3], in [4], in experiment [5] and in [6] was “inactive” each time. Further, the Potency result in experiment [11] and in [9] was “inactive” each time. Further, in [7], the Potency is 79.6 µM (active).

As to `CCCCCCCC/C=C\CCCCCCCC(=O)OCCOC(=O)CCCCCCC/C=C\CCCCCCCC`, the Potency entry in [1], in experiment [2], in experiment [3] and in experiment [4] was “inactive” throughout. Moreover, the Potency in [5] is 71.2 µM (active); in [6], 46.5 µM (active); in [7] it was 46.5 µM (active); in experiment [8], 14.7 µM (active); in [11], 52.2 µM (active); in experiment [10], 10.4 µM (active).

As for `CCOC(=O)COc1ccc(C)cc1`, the Potency entry in experiment [1], in experiment [2], in [3], in experiment [4], in experiment [5] and in experiment [6] was “inactive” in each case. The Potency result in experiment [7], in experiment [9] and in experiment [10] was “inactive” each time. Besides, the Potency in experiment [11] was 39.9 µM (active).

Turning to `C/C=C/CO`, the Potency result in experiment [1], in experiment [2], in experiment [3], in experiment [4], in [5] and in experiment [6] was “inactive” each time. Also, the Potency entry in [7], in [8], in experiment [9] and in experiment [10] was “inactive” in each case.

For the compound `CC(C)CCOCCC(C)C`, the Potency entry in [1], in experiment [2], in experiment [3], in [4], in [5] and in experiment [8] was “inactive” throughout. Also, the Potency entry in [11], in [9] and in experiment [10] was “inactive” each time.

On to `COC(=O)CC#N`, for which the Potency entry in experiment [1], in [2], in [3], in experiment [4], in experiment [5] and in experiment [8] was “inactive” in each case. Also, the Potency result in experiment [9] and in [10] was “inactive” in each case.

On to `C=C(C)C(=O)OCCC[Si](Cl)(Cl)Cl`, for which the Potency entry in experiment [1], in [2], in experiment [3], in [4], in experiment [5] and in experiment [11] was “inactive” in each case. Moreover, the Potency entry in [9] was “inactive”. The Potency in experiment [7] is 80.4 µM (active); in experiment [8], 22.7 µM (active); in experiment [10], 12.7 µM (active).

`CCCCCCCCCCCCCCCC`: the Potency result in [1], in experiment [2], in [3], in experiment [4], in [6] and in experiment [7] was “inactive” each time. Further, the Potency result in [11], in experiment [9] and in [10] was “inactive” throughout. In addition, the Potency in [8] was 39.9 µM (active).

For the compound `OCCC(O)CO` (configuration not stated), the Potency result in experiment [1], in [2], in experiment [3], in [4], in experiment [6] and in experiment [7] was “inactive” throughout. Besides, the Potency result in [8], in experiment [11], in experiment [9] and in [10] was “inactive” each time.

As for `Oc1cc2ccccc2cc1O`, the Potency result in [1], in [2], in [3], in experiment [4], in [5] and in [9] was “inactive” throughout. Further, the Potency in experiment [7] was 39.9 µM (active); in [11] it was 31.7 µM (active).

`CC1CCCNC1` (configuration not stated): the Potency result in experiment [1], in [2], in experiment [3], in experiment [4], in [7] and in [8] was “inactive” throughout. For the same compound, the Potency result in experiment [11], in experiment [9] and in experiment [10] was “inactive” each time. The Potency in [6] was 39.1 µM (active).

Regarding `CN(C)CCN1CCOCC1`, the Potency result in experiment [1], in experiment [2], in [3], in [4], in [5] and in [7] was “inactive” throughout. Moreover, the Potency result in experiment [8], in experiment [11] and in experiment [9] was “inactive” throughout.

Consider `O=C(O)CCCCCCC(=O)O`, for which the Potency entry in [1], in experiment [2], in [3], in [4], in experiment [5] and in [8] was “inactive” in each case. In addition, the Potency entry in experiment [9] and in experiment [10] was “inactive” in each case. Further, the Potency in experiment [6] was 35.9 µM (active).

On to `COC(=O)[C@]1(C)CCC[C@@]2(C)[C@H]1CC=C1C=C(C(C)C)CC[C@@H]12`, for which the Potency result in [1], in [2], in experiment [3], in [4] and in [9] was “inactive” in each case. The Potency in experiment [5] was 17.2 µM (active); in [7], 28.3 µM (active); in experiment [8], 31.7 µM (active); in [10] it was 35.6 µM (active).

`CCCC(O)C(O)CO` (configuration not stated): the Potency result in experiment [1], in [2], in experiment [3], in [4], in [6] and in experiment [7] was “inactive” in each case. Moreover, the Potency result in [8], in experiment [11], in experiment [9] and in [10] was “inactive” throughout.

Consider `CCN(CC)c1cccc(C)c1`, for which the Potency entry in experiment [1], in experiment [2], in experiment [3], in experiment [4], in experiment [5] and in [7] was “inactive” in each case. For the same compound, the Potency result in [8], in [11], in [9] and in [10] was “inactive” in each case.

Regarding `CCOCN(C(=O)CS(=O)(=O)O)c1c(C)cccc1CC`, the Potency entry in experiment [1], in experiment [2], in experiment [3], in experiment [4], in [5] and in [6] was “inactive” each time. Also, the Potency entry in experiment [11] and in experiment [9] was “inactive” throughout.
